Assay results reported in PubChem BioAssay (EPA / NIEHS).
Records with an inconclusive call do not appear. The source made the active and inactive calls. How the source made its calls: active means hit-call score of the fitted dose curve at least 0.9, where 1 is the maximum; inconclusive means response in the unintended direction; inactive means score below 0.9.

Read-out: sulfotransferase (SULT2A), SULT2A1 (gene 6822)
Test: CLD_SULT2A_6hr: CellzDirect (CLD) Gene Expression Assay for sulfotransferase (SULT2A) at 6 hours (AID 2283669);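 further: hits raise transcript level above the DMSO vehicle baseline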
Method: CLD_6hr is a cell-based, multiplexed-readout assay that uses hepatocyte, a human liver primary cell, with measurements taken at 6 hours after chemical dosing in a 96-well plate.CLD_SULT2A_6hr is one of 16 assay component(s) measured or calculated from the CLD_6hr assay. It is designed to make measurements of mRNA induction, a form of inducible reporter, as detected with chemiluminescence signals by Quantitative Nuclease Protection Assay (qNPA) technology.Data from the assay component CLD_SULT2A_6hr was analyzed at the endpoint, CLD_SULT2A_6hr, in the positive analysis fitting direction relative to DMSO as the negative control and baseline of activity. Using a type of inducible reporter, gain-of-signal activity can be used to understand changes in the reporter gene as they relate to the gene SULT2A1. Furthermore, this assay endpoint can be referred to as a primary readout. To generalize the intended target to other relatable targets, this assay endpoint is annotated to the transferase intended target family, where subfamily is sulfotransferase.
Human hepatocyte cultures were treated daily for two consecutive days with fresh dosing solutions containing appropriate concentrations of the 320 ToxCast chemicals (chemical identities were blinded to CellzDirect and other ToxCast collaborators), vehicle control (0.2% DMSO), and positive control inducers as summarized in Table 1. Due to the large number of treatment groups and chemicals examined, the ToxCast chemicals were divided into two groups (spanning two independent cultures of hepatocytes from separate donor preparations (Hu778: ToxCast plates 1 and 2; Hu776: ToxCast plates 3 and 4). Each preparation of human hepatocyte cultures was treated with respective vehicle control, medium only control, set of six positive controls/reference chemicals for the five hepatic receptor pathways, and a subset of eight of the ToxCast chemicals (indoxacarb, pyrithiobac-sodium, norflurazon, cyhalofop-butyl, methomyl, thiram, acetochlor, and propiconazole). These replicate data, coupled with internal replicates designed within the blinded ToxCast chemical library, provided additional data to evaluate interindividual differences between hepatocyte preparations and their potential impact on chemical profiles.Cell morphology and integrity were evaluated using phase-contrast microscopy as an indicator of hepatocyte cell health (Tyson & Green, 1987). Cultures for each treatment group (i.e., media, vehicle [0.2% DMSO], positive control inducers [multiple concentrations], and the ToxCast chemicals [multiple concentrations]) were observed and cell morphology was assessed relative to vehicle control cultures at each harvest time point (0, 6, 24, or 48 h). […] Images were evaluated at the conclusion of the study to assess changes in cell integrity and account for the effects of chemical exposure on uncharacteristic changes in concentration-dependent gene expression profiles. The results from these determinations of apparent cytotoxicity were annotated (yes/no) alongside the corresponding qNPA data for reference.At the conclusion of each treatment period, hepatocyte cultures (96-well) were washed with 1 volume of HBSS, lysed by addition of 25 ul ArrayPlate lysis buffer (HTG, Tucson, AZ), and 70 ul/well of Denaturation Oil, denatured by incubation at 95C for 10 min, and frozen at approximately -70C until analysis by nuclease protection assay (qNPA) (Roberts et al., 2007). For qNPA analysis, cell lysates were thawed at 50C for approximately 30 min, qNPA probes were added, and samples were incubated at 95C for 10 min to begin the detection process by denaturing the target RNA, dissociating the duplexes and secondary structure hybridization. At the conclusion of the hybridization period, S1 nuclease reagent was added to each sample to digest all nonprotected nucleotides at 50C for 60-90 min. […]

Q: CCCCC(CC)COC(=O)c1ccccc1C(=O)O (stereo not given) was tested. Which outcome did it give?
A: inactive

Q: How did the outcome turn out when CCCCC(CC)CN1C(=O)C2C3C=CC(C3)C2C1=O (stereo not given) was run?
A: inactive

Q: Which outcome does the source give for CCCCOC(=O)C(C)Oc1ccc(Oc2ccc(C(F)(F)F)cn2)cc1 (stereo not given) here?
A: inactive

Q: How did the outcome turn out when CCCCOC(=O)[C@@H](C)Oc1ccc(Oc2ccc(C(F)(F)F)cn2)cc1 was run?
A: inactive

Q: How did the outcome turn out when O=C(O)C1(C(=O)Nc2ccc(Cl)cc2Cl)CC1 was run?
A: inactive

Q: CCC(C)OC(=O)N1CCCCC1CCO (stereo not given) was tested. Which outcome did it give?
A: inactive

Q: For CCCCCOC(=O)COc1cc(N2C(=O)C3=C(CCCC3)C2=O)c(F)cc1Cl, which outcome is on record?
A: inactive

Q: For N#CSCSc1nc2ccccc2s1, which outcome is on record?
A: inactive

Q: With CCCOC(=O)NCCCN(C)C as the compound, how does the outcome read?
A: inactive

Q: With C=CCOC(Cn1ccnc1)c1ccc(Cl)cc1Cl (stereo not given) as the compound, how does the outcome read?
A: inactive

Q: CCOC(=O)NCCOc1ccc(Oc2ccccc2)cc1 was tested. Which outcome did it give?
A: inactive

Q: With CC1(C)C(C=C(Cl)Cl)C1C(=O)OCc1cccc(Oc2ccccc2)c1 (stereo not given) as the compound, how does the outcome read?
A: inactive

Q: With CSC(=O)c1cccc2nnsc12 as the compound, how does the outcome read?
A: inactive

Q: For CCN(Cc1c(F)cccc1Cl)c1c([N+](=O)[O-])cc(C(F)(F)F)cc1[N+](=O)[O-], which outcome is on record?
A: inactive

Q: Which outcome does the source give for CCOC(=O)C(C)Oc1ccc(Oc2nc3ccc(Cl)cc3o2)cc1 (stereo not given) here?
A: inactive

Q: CCN(CC)C(=O)c1cccc(C)c1 was tested. Which outcome did it give?
A: inactive

Q: For Cc1nn(C)c(Oc2ccccc2)c1C=NOCc1ccc(C(=O)OC(C)(C)C)cc1, which outcome is on record?
A: inactive

Q: CCCN(CCC)c1c([N+](=O)[O-])cc(C(F)(F)F)c(N)c1[N+](=O)[O-] was tested. Which outcome did it give?
A: inactive

Q: For S=C([S-])NCCNC(=S)[S-].[Mn+2], which AC50 is on record?
A: 3.97 µM (active)

Q: Which outcome does the source give for CCOC(=O)COc1cc(-n2ncc(C(F)(F)F)c(C)c2=O)c(F)cc1Cl here?
A: inactive

Q: For CC(C)(C)[C@@H](O)[C@@H](Cc1ccc(Cl)cc1)n1cncn1, which outcome is on record?
A: inactive

Q: How did the outcome turn out when COC(=O)c1ccccc1C(=O)O was run?
A: inactive

Q: For COC(=O)c1cccc(C)c1S(=O)(=O)NC(=O)Nc1nc(OCC(F)(F)F)nc(N(C)C)n1, which outcome is on record?
A: inactive

Q: Which outcome does the source give for CCNc1nc(N)nc(Cl)n1 here?
A: inactive

Q: How did the outcome turn out when COC(=O)c1ccc(CNS(C)(=O)=O)cc1S(=O)(=O)NC(=O)Nc1nc(OC)cc(OC)n1 was run?
A: inactive

Q: With CCCN(CCC)C(=O)SCC as the compound, how does the outcome read?
A: inactive

Q: With Oc1ccc(C(c2ccc(O)cc2)C(Cl)(Cl)Cl)cc1 as the compound, how does the outcome read?
A: inactive

Q: CN(C)C(=O)Nc1ccc(Cl)c(Cl)c1 was tested. Which outcome did it give?
A: inactive

Q: With S=C(S)NCCNC(=S)S.[Mn+2].[S-]C([S-])=NCCN=C([S-])[S-].[Zn+2] as the compound, how does the outcome read?
A: inactive

Q: Which outcome does the source give for CCCOC(=O)c1ccc(C(=O)OCCC)nc1 here?
A: inactive

Q: C#CCOC(=O)[C@@H](C)Oc1ccc(Oc2ncc(Cl)cc2F)cc1 was tested. Which outcome did it give?
A: inactive

Q: How did the outcome turn out when CCSC(=O)N(CC(C)C)CC(C)C was run?
A: inactive

Q: With COc1nc(C)nc(NC(=O)NS(=O)(=O)c2ccccc2OCCCl)n1 as the compound, how does the outcome read?
A: inactive

Q: With CCOC(=O)[C@H](C)Oc1ccc(Oc2nc3ccc(Cl)cc3o2)cc1 as the compound, how does the outcome read?
A: inactive

Q: For CC(C)(c1ccc(O)cc1)c1ccc(O)cc1, which outcome is on record?
A: inactive

Q: Which outcome does the source give for CCCCOCCOCCOCc1cc2c(cc1CCC)OCO2 here?
A: inactive

Q: How did the outcome turn out when COC(=O)c1ccc(I)cc1S(=O)(=O)NC(=O)Nc1nc(C)nc(OC)n1 was run?
A: inactive

Q: COC(=O)c1c(Cl)nn(C)c1S(=O)(=O)NC(=O)Nc1nc(OC)cc(OC)n1 was tested. Which outcome did it give?
A: inactive

Q: COC(=O)CSc1cc(N=c2sc(=O)n3n2CCCC3)c(F)cc1Cl was tested. Which outcome did it give?
A: inactive

Q: How did the outcome turn out when COc1c(Cl)ccc(Cl)c1C(=O)O was run?
A: inactive
